Reference: PubChem BioAssay AID2685 (National Center for Advancing Translational Sciences (NCATS), 2010)
Screen size: about 320,000 compounds; about 2,100 (0.66%) were called active. Not shown: some 53% with an inconclusive outcome. The sample holds actives, similar compounds and a random draw of the others, so the mix is not that of the screen. Calls come from the whole dose curve; as a rule, active = well fitted inhibition curve with a large enough effect in the signal ratio, with a control signal flat (not every such curve was filed as active); inconclusive = small, poorly fitted or top-dose-only effect, or effect the other way, or a change in a side signal; inactive = flat fitted curve, though single readings scatter; the % refers to the signal ratio.

experiment: qHTS Assay for Lipid Storage Modulators in Drosophila S3 Cells; conditions: BODIPY lipid droplet fluorescence, 18-24 h, cells fed with added oleic acid; cell number change: measured here: cell count max response; series mostly up to 46.1 µM; lipid storage change, negative = inhibition: at the top concentration;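 for cell number change: cells counted by Cell Tracker Red CMTPX staining in the red channel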; for lipid storage change, negative = inhibition: % is set by controls: 0 for no effect and ±100 for the full control effect
In short: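 Drosophila S3 cells loaded with oleic acid (400 uM, as added) and compounds at several concentrations; lipid droplets imaged by 488-nm laser-scanning cytometry, 500–530 nm intensity and object ratio to cell channel. Percent activity normalized to 20 uM Triacsin C.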
Potency is the fitted concentration of half-maximal effect.

Q: Which “lipid storage change, negative = inhibition” value does the source give for `CC(C)(C)NC(=O)NC12CC3CC(CC(C3)C1)C2` here?
A: 7.75% (inactive)

Q: What about the cell number change of the same molecule?
A: 0.331%

Q: Which “lipid storage change, negative = inhibition” value does the source give for `Cc1ccc[n+](CC(=O)c2ccc(Cl)cc2)c1` here?
A: -24.8% (inactive)

Q: What about the cell number change of the same molecule?
A: 2.36%

Q: For `CCOC(=O)c1cc(C)n(S(=O)(=O)c2ccc(C)cc2)c1C`, which “lipid storage change, negative = inhibition” value is on record?
A: -11.4% (inactive)

Q: What about the cell number change of the same molecule?
A: -10.7%

Q: For `COC(=O)C1(C(F)(F)F)N=C(C(F)(F)F)Nc2ccc(Cl)cc21` (stereo not given), which “lipid storage change, negative = inhibition” value is on record?
A: -2.99% (inactive)

Q: What about the cell number change of the same molecule?
A: 5.94%

Q: Which “outcome” value does the source give for `Cc1ccc(-c2nn(C)c(=O)c3ccccc23)cc1CNC(=O)/C=C/c1ccccc1` here?
A: inactive

Q: What about the cell number change of the same molecule?
A: -24.2%

Q: Which results are given for `O=S(=O)(NCc1ccccc1)c1ccc(-n2cccn2)cc1`?
A: outcome: inactive; cell number change: -18%

Q: With `O=S(=O)(c1cccc2nsnc12)N1CCN(Cc2ccccc2)CC1` as the molecule, how does the Potency read?
A: 6.51 µM (active)

Q: And the cell number change?
A: 1.32%

Q: For `CNCc1ccccc1OCC(=O)Nc1ccccc1`, which “lipid storage change, negative = inhibition” value is on record?
A: -4.97% (inactive)

Q: What about the cell number change of the same molecule?
A: -38.8%

Q: For `CCOc1ncccc1C(=O)N(CC)CC(=O)Nc1ccc(NC(C)=O)cc1`, which “lipid storage change, negative = inhibition” value is on record?
A: 8.07% (inactive)

Q: What about the cell number change of the same molecule?
A: 4.04%

Q: With `Cc1ccc(NC(=O)CSc2ccccc2NC(=O)c2cccc(Cl)c2)cc1Cl` as the molecule, how does the “lipid storage change, negative = inhibition” value read?
A: -2.45% (inactive)

Q: And the cell number change?
A: -1.09%

Q: Which results are given for `Cc1ccc2nc3c(cc(C(=O)NCc4ccco4)c(=N)n3Cc3ccco3)c(=O)n2c1`?
A: lipid storage change, negative = inhibition: -7.54% (inactive); cell number change: -5.34%

Q: Which results are given for `O=C1CSC(c2cccnc2)N1c1ccc(Cl)cc1` (stereo not given)?
A: outcome: inactive; cell number change: -17.2%

Q: For `CN1C(C(=O)Nc2ccc(F)cc2F)=CC(c2cccs2)=NS1(=O)=O`, which “lipid storage change, negative = inhibition” value is on record?
A: -7.04% (inactive)

Q: What about the cell number change of the same molecule?
A: -0.288%

Q: Which Potency does the source give for `COc1ccccc1NC(=S)NCc1ccc(F)cc1` here?
A: 11.6 µM (active)

Q: And the cell number change?
A: -1.4%

Q: With `Cc1ccc(S(=O)(=O)CCC(=O)OCC(=O)N2CCc3ccccc32)cc1` as the molecule, how does the “lipid storage change, negative = inhibition” value read?
A: -12.7% (inactive)

Q: What about the cell number change of the same molecule?
A: -18.3%

Q: What does the source list for `CC(C(=O)Nc1ccc2nccnc2c1)N1C(=O)C2C3C=CC(C3)C2C1=O` (stereo not given)?
A: lipid storage change, negative = inhibition: 6.01% (inactive); cell number change: 0.122%

Q: For `CCOc1ccc(NC(=O)NC(C)c2ccc3c(c2)OCO3)cc1` (stereo not given), which “lipid storage change, negative = inhibition” value is on record?
A: 15.4% (inactive)

Q: And the cell number change?
A: -0.862%

Q: With `COCCSc1nnc(NC(=O)COC)s1` as the molecule, how does the Potency read?
A: 25.9 µM (active)

Q: And the cell number change?
A: -16.2%

Q: Which “lipid storage change, negative = inhibition” value does the source give for `CC(=O)c1c(C)[nH]c(C(=O)Nc2nccs2)c1C` here?
A: -1.32% (inactive)

Q: And the cell number change?
A: 5.23%

Q: Which Potency does the source give for `CC(=O)Nc1ccc(S(=O)(=O)Nc2nc3ccccc3s2)cc1` here?
A: 23.1 µM (active)

Q: What about the cell number change of the same molecule?
A: -10.9%

Q: For `COc1ccc(/C=C/C(=O)NC(C)CCc2ccccc2)cc1OC` (stereo not given), which “lipid storage change, negative = inhibition” value is on record?
A: -7.83% (inactive)

Q: And the cell number change?
A: 0.149%

Q: Which results are given for `COc1ccc(S(=O)(=O)NCC(=O)NCc2cc(=O)n(C)c(=O)n2C)cc1C`?
A: lipid storage change, negative = inhibition: -0.472% (inactive); cell number change: 10.1%

Q: Which “lipid storage change, negative = inhibition” value does the source give for `COC(=O)C1CCN(Cc2cc(=O)oc3cc(C)c(Cl)cc23)CC1` here?
A: 11.8% (inactive)

Q: And the cell number change?
A: 14.6%

Q: Which results are given for `CCOc1cc(/C=C2\SC(=S)N(N3CCOCC3)C2=O)ccc1O`?
A: lipid storage change, negative = inhibition: -7.43% (inactive); cell number change: -15.1%

Q: What does the source list for `CC(NC(=O)c1cc(S(=O)(=O)N2CCCC2)ccc1Cl)c1ccccn1` (stereo not given)?
A: lipid storage change, negative = inhibition: 11.6% (inactive); cell number change: 12.8%

Q: Which results are given for `COC(=O)CCN(C(=O)c1cccc(OC(C)=O)c1)c1ccccn1`?
A: Potency: 25.9 µM (active); cell number change: -22.7%

Q: What does the source list for `CCC(C)NC(=O)[C@H]1N2C(=O)c3ccccc3C2SC1(C)C` (stereo not given in full)?
A: lipid storage change, negative = inhibition: -2.79% (inactive); cell number change: 25%

Q: For `CCC(C)(C)NC(=O)CN(Cc1ccc2c(c1)OCO2)C(=O)CCC(=O)Nc1ccccn1`, which “lipid storage change, negative = inhibition” value is on record?
A: -29.1% (inactive)

Q: With `CN1CCN(C(c2ccccc2)c2ccccc2)CC1` as the molecule, how does the “lipid storage change, negative = inhibition” value read?
A: -13.1% (inactive)

Q: And the cell number change?
A: 2.24%

Q: Which “lipid storage change, negative = inhibition” value does the source give for `COc1cc2c(cc1OC)C(c1cccc(Cl)c1Cl)CC(=O)N2` (stereo not given) here?
A: -8.05% (inactive)

Q: And the cell number change?
A: -12.7%

Q: Which Potency does the source give for `O=C(NC1CCN(S(=O)(=O)c2ccc(F)cc2)CC1)C1CCCCC1` here?
A: 5.17 µM (active)

Q: What about the cell number change of the same molecule?
A: -18.1%

Q: Which results are given for `Cc1cc2nc(NC3=NCN(CCN4CCOCC4)CN3)nc(C)c2cc1C`?
A: lipid storage change, negative = inhibition: 9.9% (inactive); cell number change: -6.7%

Q: For `Cc1cccc(NC(=O)Cn2c(=O)n(CCC(=O)NC3CCCC3)c(=O)c3ccccc32)c1`, which “outcome” value is on record?
A: inactive

Q: Which “outcome” value does the source give for `O=C(Cn1cccc1C(=O)c1ccccc1)NCCc1ccccc1` here?
A: inactive

Q: With `OCCN(Cc1ccccc1)Cc1cccc(F)c1` as the molecule, how does the “outcome” value read?
A: inactive

Q: And the cell number change?
A: -7.51%

Q: Which “outcome” value does the source give for `CCC1CCCCN1C(=O)CSc1nnc(CNC(=O)c2cc(OC)c(OC)c(OC)c2)o1` (stereo not given) here?
A: inactive

Q: With `CC(C)C1Oc2ccccc2N(CC(=O)N(Cc2ccncc2)Cc2ccco2)C1=O` (stereo not given) as the molecule, how does the “lipid storage change, negative = inhibition” value read?
A: 0.319% (inactive)

Q: And the cell number change?
A: -0.805%

Q: For `COc1ccc(CC(=O)Nc2nc(-c3ccc(OC)c(OC)c3)cs2)cc1OC`, which “lipid storage change, negative = inhibition” value is on record?
A: -0.677% (inactive)

Q: What about the cell number change of the same molecule?
A: -7.98%

Q: For `Cc1ccsc1C(=O)N(C)CC(=O)Nc1ccccc1Br`, which lipid storage change, negative = inhibition is on record?
A: 15.6% [at 0.0737 µM] (inactive)

Q: For `CC(=O)Nc1cccc(Oc2ccc3c(c2)C(=O)NC3=O)c1`, which “lipid storage change, negative = inhibition” value is on record?
A: -10.3% (inactive)

Q: And the cell number change?
A: -4.38%

Q: For `COc1cccc(C(=O)Nc2nnc(-c3ccccc3)s2)c1`, which “lipid storage change, negative = inhibition” value is on record?
A: -1.19% (inactive)

Q: What about the cell number change of the same molecule?
A: 0.556%

Q: For `CC(=O)c1nn(-c2cccc(Br)c2)cc1C(=O)c1ccc2ccccc2c1`, which Potency is on record?
A: 5.17 µM (active)

Q: And the cell number change?
A: -7.14%

Q: With `Cc1cccc(NC(=O)c2c(C)nc3ccccn23)c1` as the molecule, how does the “outcome” value read?
A: inactive

Q: What about the cell number change of the same molecule?
A: 6.85%

Q: Which results are given for `Cc1cc(C)cc(NC(=O)CN2CCN(c3ccccn3)CC2)c1`?
A: Potency: 16.4 µM (active); cell number change: -2.33%

Q: Which Potency does the source give for `FC(F)(F)c1cccc(NC(=S)NC2CCCC2)c1` here?
A: 18.4 µM (active)

Q: What about the cell number change of the same molecule?
A: -29.3%

Q: Which “outcome” value does the source give for `Cc1cc(NS(=O)(=O)c2ccc(NC(=O)CN3C(=O)c4ccccc4C3=O)cc2)nc(C)n1` here?
A: inactive

Q: Which “lipid storage change, negative = inhibition” value does the source give for `Cc1cc(C)cc(-n2c(N)c(C(=O)Nc3c(C)n(C)n(-c4ccccc4)c3=O)c3nc4ccccc4nc32)c1` here?
A: -7.93% (inactive)

Q: And the cell number change?
A: 0.326%

Q: Which results are given for `NC1=NC(=O)C(CC(=O)c2ccc(Cl)cc2)S1` (stereo not given)?
A: lipid storage change, negative = inhibition: 3.54% (inactive); cell number change: -1.82%
